In the library only some 3.4% were active in any assay of this set; here they are far more common.
MITF inh: blocks human microphthalmia-associated transcription factor; hit rate 0.91% among 650,000; O75030; AID 1259374; AlphaScreen MITF homodimerization, bead proximity signal; inhibition, % at 2.6 µM; in the data active = inhibition above about 50%
GPR151 activ: activates the human receptor GPR151. Q8TDV0. PathHunter beta-arrestin GPR151 cells, luminescence. activation, % at 11.2 µM. hit rate 1% among 650,000; in the data active = activation above about 4.9%
FBW7 act: human FBW7 E3 ligase activation, primary screen; Q969H0; AlphaScreen FBW7–phospho-cyclin E peptide binding, activator screen; normalized activity (activation), % at 26.1 µM; hit rate 0.13% among 650,000; in the data active = normalized activity above about 1.9%;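 note: purified mutant Fbw7 with reduced substrate affinity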
TEAD-YAP block: TEAD-YAP interaction inhibition; HEK-TIYL cells, TEAD-Gal4/YAP UAS-luciferase luminescence; inhibition, % at 9.12 µM; hit rate 1.4% among 640,000; AID 1259422; in the data active = inhibition above about 32%
GPR151 confirm: confirmation of human GPR151 activators; shares compounds with GPR151 activ; GPR151 PathHunter beta-arrestin cells, luminescence, 90 min; % of EA-reagent control over plate median; activation, % at 11.2 µM; 6,700 tested, under 10 active; AID 1508609;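 active = mean percent activation across replicates above the confirmation screen cutoff of 4.91%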
GPR119 ag: counter-screen for GPR151 activators: effect on human GPR119. shares compounds with GPR151 activ. GPR119 PathHunter beta-arrestin cells, luminescence, 90 min; 0 = compound-well median, 100 = enzyme-acceptor control. activation, % at 11.2 µM. hit rate 0.3% among 6,700;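 active = mean percent activation in the counterscreen above 29.09%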;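 note: counterscreen on off-target GPR119 to flag nonselective hits from the GPR151 activator screen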
Large screens that a line does not name were inactive (follow-up assays come after a bar, where shown).

O=C(Nc1cc2c3c(c1)CCC(=O)N3CCC2)c1ccc(Br)o1	none
CCOC(=O)Cn1c(=NC(=O)c2cc(=O)c3ccccc3o2)sc2cc(F)ccc21	GPR151 activ 5.1 | GPR151 confirm inactive | GPR119 ag inactive
CC(Oc1cccc(Cl)c1)C(=O)N/N=C/c1ccccc1O (stereo unspecified)	GPR151 activ 6.6 | GPR151 confirm inactive | GPR119 ag inactive
O=C(Nc1nnc(S(=O)(=O)N2CCc3ccccc32)s1)c1cccs1	GPR151 activ 5.2 | GPR151 confirm inactive | GPR119 ag inactive
Cc1ccc(CNC(=O)c2cc3c(s2)CS(=O)(=O)C3)cc1	GPR151 activ 5.7 | GPR151 confirm inactive | GPR119 ag inactive
Cc1cc(NC(=O)CSc2nc3ccsc3c(=O)n2CCCCCC(=O)NCCc2ccccc2)no1	none
Cc1nn(-c2ccc(F)cc2)c(Cl)c1/C=C/C(=O)O	none
CC(C)[C@@H]1NC(=O)[C@@H]2C[C@H](NCc3cn(C)nc3-c3ccccc3)CN2C1=O	GPR151 activ 12.6 | GPR151 confirm inactive | GPR119 ag inactive
CCOC(=O)c1[nH]c(=O)[nH]c1CSc1nc2ccccc2[nH]1	GPR151 activ 10.6 | GPR151 confirm inactive | GPR119 ag inactive
O=C(CC1C(=O)N(CCc2ccccc2)C(=S)N1Cc1ccco1)Nc1ccccc1 (stereo unspecified)	none
COc1ccc(CCNC2CC(=O)N(c3ccccc3)C2=O)cc1 (stereo unspecified)	GPR151 activ 5.8 | GPR151 confirm inactive | GPR119 ag inactive
O=C(CCc1cccs1)NCC1CCC2(CCN(C(=O)c3ccc(F)cc3)CC2)O1 (stereo unspecified)	none
COc1cc(CN2CCN(Cc3cn[nH]c3-c3ccccc3)CC2CCO)cc(OC)c1 (stereo unspecified)	none
COc1ccc(/C=C/C(=O)Nc2cc([N+](=O)[O-])ccc2OC)cc1Br	GPR151 activ 5.4 | GPR151 confirm inactive | GPR119 ag inactive
Nc1nc(NCCOc2ccccc2)cc(-c2ccc(C(=O)NC3CC3)cc2)n1	none
C[C@H]1C(=O)N2CCN(Cc3ccc(F)c(F)c3)C[C@@H]2C(=O)N1C	GPR151 activ 6.8 | GPR151 confirm inactive | GPR119 ag inactive
CC(=O)c1cccc(OCC(=O)Nc2ccc(-c3ccccc3)cc2)c1	none
O=C1NC2(CCN(C(=O)C3(c4ccc(Cl)cc4)CC3)CC2)Oc2ccccc21	none
Cc1ccc(C(=O)COC(=O)C(C)N2C(=O)C3C4CCC(C4)C3C2=O)cc1 (stereo unspecified)	GPR151 activ 5.4 | GPR151 confirm inactive | GPR119 ag inactive
CCN1CCN(C(=S)Nc2cccc(Cl)c2)CC1	GPR151 activ 5.8 | GPR151 confirm inactive | GPR119 ag inactive
COc1ccc(-c2noc(NCc3cccc(Cl)c3)n2)cc1OC	GPR151 activ 4.9 | GPR151 confirm inactive | GPR119 ag inactive
CCNC(=O)C(=O)N/N=C/c1ccccc1	GPR151 activ 8.2 | GPR151 confirm inactive | GPR119 ag inactive
COCCN(CCOC)S(=O)(=O)c1ccc(C(=O)Nc2nc3c(s2)CCCC3)cc1	none
CN(C)CCOCCOc1ccc(Cl)cc1C(C)(C)C	none
CCOC(=O)c1c(NC(=O)COc2ccc(C)cc2)sc2c1CCCC2	GPR151 activ 5.1 | GPR151 confirm inactive | GPR119 ag inactive
Cc1ccc(NC(=O)c2cnn(-c3ccccc3)c2NC(=O)c2ccc(Cl)cc2)cc1	GPR151 activ 5.6 | GPR151 confirm inactive | GPR119 ag inactive
Cc1cc(OCCCNCCN(C)C)ccc1[N+](=O)[O-]	GPR151 activ 5.4 | GPR151 confirm inactive | GPR119 ag inactive
O=C1N/C(=C/c2ccco2)C(=O)N1c1cccc(Cl)c1	GPR151 activ 5.2 | GPR151 confirm inactive | GPR119 ag inactive
COc1ccc(CCn2ccc(-c3sc(NCc4ccco4)nc3C)n2)cc1	GPR151 activ 8.0 | GPR151 confirm inactive | GPR119 ag inactive
COc1ccc(C(=O)CC2(O)C(=O)N(Cc3cccc4ccccc34)c3ccccc32)cc1OC (stereo unspecified)	none
COc1ccccc1C(=O)Nc1nnc(-c2ccc(Cl)cc2)o1	GPR151 activ 5.5 | GPR151 confirm inactive | GPR119 ag inactive

Bioassay records from PubChem BioAssay.
